Assay outcomes: PubChem, National Center for Advancing Translational Sciences (NCATS)
JMJD2A Tudor inh: JMJD2A Tudor domain (human) inhibition | AlphaScreen JMJD2A-Tudor / H3K4me3 peptide binding | Potency, µM (doses to about 114 µM), hits mostly inhibitors | 390,000 compounds, 4.4% hits | AID 504339; further: nearly all actives have a fitted effect of over 50% in size
PI5P4Ka inh: inhibitors of human PI5P4K alpha | P48426 | 330,000 compounds, 1.2% hits | PI5P4Kalpha enzyme, ADP-Glo luminescence, 60 min; hits give low values | max response, % | AID 652105; active means max response of -50% or lower; inconclusive means between -30% and -50%; inactive means -30% or higher; further: value at the top dose of about 77 µM
Target sequence (P48426 whole entry, looked up): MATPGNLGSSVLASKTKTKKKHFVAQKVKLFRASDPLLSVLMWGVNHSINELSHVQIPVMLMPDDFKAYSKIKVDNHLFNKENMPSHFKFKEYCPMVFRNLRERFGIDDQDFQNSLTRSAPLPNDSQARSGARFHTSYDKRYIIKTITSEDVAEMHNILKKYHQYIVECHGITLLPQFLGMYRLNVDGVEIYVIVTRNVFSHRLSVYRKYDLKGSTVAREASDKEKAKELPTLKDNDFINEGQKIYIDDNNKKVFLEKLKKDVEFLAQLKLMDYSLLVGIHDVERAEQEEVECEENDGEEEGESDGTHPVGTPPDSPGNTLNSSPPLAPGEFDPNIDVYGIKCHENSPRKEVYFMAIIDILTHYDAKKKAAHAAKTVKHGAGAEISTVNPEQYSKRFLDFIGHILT
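Controls without substrate or without enzyme flank wells where PI5P4Kalpha converts substrate using 5 microM ATP (final). Incubation lasts 60 minutes at room temperature; ADP formed is read by ADP-Glo luminescence.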
L3MBTL1 inh: L3MBTL1 (human) inhibition | AlphaScreen L3MBTL1–H3K9me1 peptide binding | Q9Y468 | Potency, µM (doses to about 57.1 µM), hits mostly inhibitors | 230,000 compounds, 0.66% hits; further: nearly all actives have a fitted effect of over 60% in size
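First, the protein-peptide complex forms for 30 min at room temperature (L3MBTL1 50 nM, biotinylated H3K9me1 peptide 75 nM). Next, compounds are pin-transferred and incubated 30 min. Finally, AlphaScreen beads are added and read after 30 min.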
HP1b chromo inh: blocks HP1-beta chromodomain binding to methylated histone tails; Potency, µM (highest dose often 114 µM), usual class: inhibitors; 390,000 compounds, 0.56% hits; AID 540317; P83916; AlphaScreen HP1-beta / biotin-H3K9me3 peptide binding; further: nearly all actives have a fitted effect of over 70% in size
Target sequence (P83916 whole entry, looked up): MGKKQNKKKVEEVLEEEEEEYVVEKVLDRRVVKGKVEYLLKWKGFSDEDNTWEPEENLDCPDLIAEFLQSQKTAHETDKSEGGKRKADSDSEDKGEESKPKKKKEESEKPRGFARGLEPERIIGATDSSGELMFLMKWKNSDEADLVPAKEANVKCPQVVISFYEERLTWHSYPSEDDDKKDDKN
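Compound inhibition of the preformed complex between 50 nM HP1-beta and 50 nM biotinylated H3K9me3 peptide was read by AlphaScreen. Buffer was PBS pH 7.4 with 0.01% Tween-20. Incubations ran 30 min at room temperature, with 10 ug/mL donor/acceptor beads.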
G9a inh: blocks human histone lysine methyltransferase G9a; G9a H3K9 monomethylation, AlphaScreen, 2 h; Potency, µM (series often up to 102 µM), hits mostly inhibitors; 350,000 compounds, 8.8% hits; further: nearly all actives have a fitted effect of over 75% in size
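Methyltransferase reactions run at room temperature for 2 h (20 nM enzyme, 500 nM biotin-H3K9 peptide, 20 uM SAM) after a 15 min compound preincubation; product detected by AlphaScreen beads and anti-H3K9me1 antibody.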
BAZ2B inh: inhibitors of human BAZ2B bromodomain; AlphaScreen BAZ2B-H3K14Ac peptide displacement; AID 504333; Potency, µM (highest dose often 114 µM), usual class: inhibitors; 360,000 compounds, 4.4% hits; Q9UIF8; further: nearly all actives have a fitted effect of over 60% in size
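In this displacement format the biotinylated H3(5-23) peptide acetylated at Lys14 serves as ligand at 50 nM, with BAZ2B at 50 nM in PBS pH 7.4 containing 0.01% Tween-20. Donor and acceptor beads are 10 ug/mL final.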
Large screens that a line does not name were inactive; ! = a repeat was not active. An excerpt weighted towards active compounds, which were near 11% of everything screened. Unless noted, the call rests on the fitted dose curve; in most records, active means well fitted inhibition curve with a large enough effect; inconclusive means small, poorly fitted or top-dose-only effect; inactive means no such curve, though single readings can be large or run the other way.

CC(C)Sc1nc(N)c2c3c(sc2n1)CN(C)CC3	G9a inh 3.2µM
COCCSc1ccccc1C(=O)Nc1cc(C)on1	HP1b chromo inh inconclusive, G9a inh 1.1µM, BAZ2B inh inconclusive (no result: PI5P4Ka inh)
CCOc1ccc(NS(=O)(=O)c2cc(C(=O)N3CCCC3)ccc2Cl)cc1	none
O=C(OCc1nnc(-c2ccccc2)o1)c1cc2ccccc2cc1O	none
O=C(CSc1nc(-c2ccccc2F)nc2cc(=O)[nH]n12)Nc1cccc(C(F)(F)F)c1	JMJD2A Tudor inh inconclusive, BAZ2B inh inconclusive (no result: PI5P4Ka inh, L3MBTL1 inh)
c1ccc2c(c1)OCC(c1nnc3n1-c1ccccc1SC3)O2 (configuration not stated)	none
O=S(=O)(NCCc1csc(-c2ccc(F)cc2)n1)c1ccc(Cl)cc1	none (no result: PI5P4Ka inh, L3MBTL1 inh)
S=C(NCCN1CCOCC1)Nc1ccc(Br)cc1	none
O=C(C1=C(O)C(=O)N(c2ncccn2)C1c1ccc(Cl)c(Cl)c1)c1ccco1 (configuration not stated)	JMJD2A Tudor inh 7.1µM, HP1b chromo inh inconclusive, G9a inh 40µM, BAZ2B inh 79µM (no result: PI5P4Ka inh)
Cc1cc(C)c2c(c1)-c1c(ssc1=S)C(C)(C)N2C(=O)CSc1nncn1C	JMJD2A Tudor inh inconclusive, L3MBTL1 inh inconclusive, HP1b chromo inh inconclusive, G9a inh 5.01µM, BAZ2B inh 50.1µM
Cc1ccc(C(C)C)c(OCC(O)CN2CC(C)OC(C)C2)c1 (configuration not stated)	none
C=CCn1c(-c2cccnc2)n[nH]c1=S	JMJD2A Tudor inh 20µM, G9a inh 44.7µM
CCOc1cccc(C2C(C(=O)c3ccco3)=C(O)C(=O)N2Cc2ccncc2)c1 (configuration not stated)	JMJD2A Tudor inh inconclusive, G9a inh 35µM
CCCCOc1ccc(CNC(=O)c2cnc3sc(N4CCOCC4)nn3c2=O)cc1	none (no result: PI5P4Ka inh, L3MBTL1 inh)
Cc1c2n(c3ccccc13)CCN(C)C2	JMJD2A Tudor inh 22.4µM
c1ccc(-c2csc(NC3CCCCC3)n2)cc1	G9a inh 50.1µM (no result: L3MBTL1 inh)
COc1cc(C(=O)O)ccc1O	none
NC(=O)Cn1cc(/C=N\NS(=O)(=O)c2ccc(Cl)cc2)c2ccccc21	none (no result: L3MBTL1 inh)
COc1ccc(OCC(=O)NC2CC(=O)N(c3cccc(OC)c3)C2)cc1 (configuration not stated)	none (no result: PI5P4Ka inh, L3MBTL1 inh)
Nc1nc(NC(=O)C(Cl)(Cl)Cl)nn1-c1ccccc1	JMJD2A Tudor inh 25µM, L3MBTL1 inh 28µM, BAZ2B inh 8.9µM
COc1ccc(OCC(=O)Nc2nccs2)cc1	G9a inh inconclusive
CCSc1nnc(NC(=O)CSc2nc(C)cc(C)n2)s1	none (no result: L3MBTL1 inh)
S=c1[nH]nc(-c2cccc3ccccc23)n1-c1cccnc1	JMJD2A Tudor inh 20µM
CCN(CC)CCN(C(=O)c1ccc(Br)s1)c1nc2cc3c(cc2s1)OCCO3	G9a inh 50µM (no result: L3MBTL1 inh, BAZ2B inh)
COc1cc(/C=C2\SC(=N)N(c3ccc(F)cc3)C2=O)ccc1O	none (no result: L3MBTL1 inh)
COc1cc(-c2nnc(SCC(=O)Nc3ccc(F)c(Cl)c3)o2)cc(OC)c1OC	none (no result: PI5P4Ka inh, L3MBTL1 inh)
COc1ccc2c(c1)sc1ncc(C(=O)NCc3cccc(Cl)c3)c(=O)n12	none (no result: PI5P4Ka inh, L3MBTL1 inh)
CCOc1cccc(/C(O)=C2/C(=O)C(=O)N(Cc3cccnc3)C2c2ccco2)c1 (configuration not stated)	JMJD2A Tudor inh inconclusive, G9a inh inconclusive (no result: PI5P4Ka inh)
CCOC(=O)NC(=O)CSc1nc(-c2ccc(C)c(C)c2)cn1-c1ccccc1	JMJD2A Tudor inh inconclusive, HP1b chromo inh inconclusive, G9a inh 7.9µM, BAZ2B inh 35µM
O=C(c1ccccc1F)N1CCN(c2ccc([N+](=O)[O-])cc2-n2cccc2)CC1	JMJD2A Tudor inh inconclusive, BAZ2B inh 22µM (no result: L3MBTL1 inh, G9a inh)
COc1ccc(N2CC(C(=O)Nc3ccc(S(=O)(=O)N4CCCC4)cc3)CC2=O)cc1 (configuration not stated)	none (no result: L3MBTL1 inh)
O=c1cc(-c2ccccc2Cl)oc2c(Br)ccc(O)c12	G9a inh 56.2µM!
